Measurements reported in PubChem BioAssay AID488966 (Southern Research Specialized Biocontainment Screening …, 2010).
Hit rate of the full screen: of about 340,000 compounds, about 55 (0.02%) were called active.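 Rule for the calls: active = phage lysis inhibition, versus mean bacterial control, above a set limit; inconclusive = no clear call, values can overlap the other calls; inactive = the rest.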 A selection follows. Potency and affinity values are given separately.

Assay: protection from phage-mediated lysis, alamar blue read-out – E. coli UTI89, K1F phage, bacterial capsule biogenesis inhibitors (AID 488966);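 note: capsule biogenesis inhibitors block K1F phage lysis so surviving cells raise fluorescence; higher fluorescence means more inhibition of phage lysis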
Conditions: 2 h; inhibition: at 100 µM, active compounds read high unless noted; series mostly up to 300 µM; inhibition of phage lysis: at the top concentration

inhibition, inactive:
O=C(Nc1cc2c3c(c1)CC(=O)N3CCC2)c1c(F)cccc1F 1.43% [at 50 µM, active compounds read high]
C[C@H](NC(=O)c1nc[nH]c1C(=O)N[C@@H](CCCCNC(=O)OC(C)(C)C)C(=O)OC(C)(C)C)c1ccccc1 2.05%
COc1ccc(C(=O)N2CCN(C)C(C)C2)cc1OC1CCN(C(C)=O)CC1 (stereo not drawn) -0.02%
Cc1cccc(NC(=O)/C(C#N)=C/c2ccc(Cl)cc2)n1 0%
COc1cc(C2C(C#N)=C(N)Oc3n[nH]c(-c4ccncc4)c32)cc(OC)c1OC (stereo not drawn) 1.19%
O=C(COC(=O)c1ccccn1)Nc1ncc(C(F)(F)F)cc1Cl 1.67%
CCOc1ccc(S(=O)(=O)NCc2cccnc2)cc1C 0.14%
Cc1cc(C)n(CC(=O)NCc2ccccc2)c(=O)c1C#N 0.26%
Cc1cc(N(C)/N=C/c2ccccc2O)nc(-c2ccccc2O)n1 -1.22%
O=C1CCc2cc(NS(=O)(=O)c3ccc(Cl)cc3)cc3c2N1CC3 -0.37% [at 50 µM, active compounds read high]
CCOC(=O)c1c(C)n(C)c2cc(-c3ccc(F)cc3)c(O)cc12 7.65%
CC(=O)NN=C1CCC(c2ccccc2)CC1 (stereo not drawn) 4.73%
Cc1cccc(NC(=O)Nc2ccncc2)c1 3.48%
COc1ccccc1NC(=O)CN1C(=O)C(C)Oc2ccccc21 (stereo not drawn) -1.62%
CCOc1ccc(C(=O)C(CCC(CN(C)C)C(=O)c2ccc(OCC)cc2)CN(C)C)cc1 (stereo not drawn) 0.87%
Clc1ccc(-c2ccc(/C=N/Nc3nncc(-c4ccccc4)n3)o2)cc1 0.65%
O=C(NCc1ccccc1Cl)c1cc([N+](=O)[O-])ccc1Cl 0.11%
O=C(Cn1cnc(S(=O)(=O)N2CCCC2)c1)Nc1ccccc1 0.25%
Cc1ccccc1C(=O)N=c1ccn(-c2nc3ccccc3nc2NS(=O)(=O)c2ccccc2)cc1 0.1%
CCn1ncc(C2=NOC(C(=O)Nc3cccc(C(C)=O)c3)C2)c1C (stereo not drawn) 4.79%
COc1ccc(N2C(=O)C(CC(=O)Nc3ccccc3)N(Cc3cccs3)C2=O)cc1 (stereo not drawn) -4.46%
O=C(Nc1ccncc1)Nc1cccc(F)c1 0.13%
CCN(CC)c1ccc(C(=O)Nc2cccc(F)c2)cc1 2.12%
COc1ccc(NC(=O)Nc2cc(C(C)(C)C)on2)cc1OC 1.47% [at 50 µM, active compounds read high]
CCOC(=O)C1(Cc2ccc(Cl)cc2)CCN(C(C)Cc2ccc(O)c(OC)c2)CC1 (stereo not drawn) 0.5%
CCCn1nc(-c2nnc(-c3ccc(C)c(C)c3)o2)c2ccccc2c1=O 0.05%
CCC(OC(=O)c1nsc(Cl)c1Cl)C(=O)NCCOC (stereo not drawn) -0.07%
Cc1ccc(N2C(=O)C3C4CCC(O4)C3C2=O)c(OC(F)F)c1 (stereo not drawn) 2% [at 50 µM, active compounds read high]
CCOc1ccc(C(=O)NN2C(=O)C3C4C=CC(O4)C3C2=O)cc1 (stereo not drawn) 0.49%
CC1Cc2ccccc2N1C(=O)COC(=O)CSc1ccc(F)cc1 (stereo not drawn) 0.27% [at 50 µM, active compounds read high]
COc1cc(/C=N/O)ccc1OCc1ccccc1Cl 2.6%
CC(C)N(Cc1ccccc1)C(=O)CN1C(=O)NC2(CCCC2)C1=O 1.04% [at 50 µM, active compounds read high]
O=C(COC(=O)c1ccccc1[N+](=O)[O-])Nc1cccnc1Cl 0.32% [at 50 µM, active compounds read high]
Cc1ccc(C)c(S(=O)(=O)N2CCCCC2CCNC(=O)C(=O)NCc2ccccc2)c1 (stereo not drawn) 0.87% [at 50 µM, active compounds read high]
CCC(=O)N1c2ccc(S(=O)(=O)N3CCCCC3)cc2CC1C (stereo not drawn) 0.16%
O=Nc1ccc(NOC(=O)c2ccccc2)cc1 0.94% [at 50 µM, active compounds read high]
COc1cccc(C(=O)Nc2ncc3c(n2)CC(C)CC3=O)c1 (stereo not drawn) 0.02%
Cc1ccccc1OCC(=O)Nc1ccc(C(=O)Nc2ccccc2C(=O)O)cc1 0.645% [at 50 µM, active compounds read high]
Cc1ccc(C(C)(C)C)cc1S(=O)(=O)Nc1cccc(C(=O)N2CCN(c3ccccn3)CC2)c1 -1.06% [at 50 µM, active compounds read high]
CCC1(CC)C(=O)NC(=O)NC1=NCCc1c[nH]c2ccccc12 8.91%
COc1cc(OC)c(OC)cc1CN(C)CC1CCCN(CCc2ccccc2F)C1 (stereo not drawn) 0.88%
CC(OC(=O)CCCN1C(=O)c2ccccc2C1=O)C(=O)Nc1ncc(Cl)cc1Cl (stereo not drawn) 0.75%
COc1cc(/C=N/N=C(N)N)ccc1OCc1ccc(Cl)cc1 1.12%
COc1ccc2c(=O)c(-c3ccc(C)cc3)c(-c3ccccc3)oc2c1 0.1%
Cc1ccc2nc(SCC(=O)Nc3ccccc3N3CCOCC3)c(C#N)cc2c1 -1.09%
COc1ccc(C(=O)OCC(=O)NCC2CCCCC2)cc1F -0.21% [at 50 µM, active compounds read high]
CC(C)C(NC(=O)c1ccccc1F)C(=O)OCC(=O)c1ccc(F)cc1 (stereo not drawn) -0.86%
O=C(CSc1nc2ccc(Cl)cc2[nH]1)NCCc1ccc(Cl)cc1 0.86%
CC(=O)c1ccc(C(C)(C)c2ccc(C(C)=O)s2)s1 1.04%
CCC(CC)NC(=O)c1cc(OC)c(OC)cc1[N+](=O)[O-] 0.4%
Cc1cc2oc3c(c(=O)c2cc1C)C(c1ccc(F)cc1)N(CCCN1CCOCC1)C3=O (stereo not drawn) 10.1%
CCOC(=O)c1ccc2[nH]c3c(c2c1)CCCC3 0.13%
COC(=O)Nc1nc(Sc2ncc(C(F)(F)F)cc2Cl)n[nH]1 1.11%
O=C(CSc1nc2c(cnn2-c2ccccc2)c(=O)[nH]1)NC1CCS(=O)(=O)C1 (stereo not drawn) -0.1%
CN(C(=O)Cn1c(=O)oc2cc(S(=O)(=O)N3CCCC3)ccc21)C1CCCCC1 0.1%
O=C(Cc1ccsc1)Nc1ccc2c(c1)OCO2 0.48% [at 50 µM, active compounds read high]
Brc1c(OCCOCCn2cncn2)ccc2ccccc12 -1.02%
COc1cccc(-c2c(C(=O)N/N=C(\C)c3cccs3)nnn2-c2nonc2N)c1 0.38%
CCOCCCNC(=O)CCc1ccc(S(=O)(=O)Nc2ccc(C)cc2)cc1 -0.65%
N=C(N)c1ccc(O)cc1 -1.49%
NC(N)=N/N=C/c1ccc(OCc2ccc(Cl)cc2)cc1 -12.3%
COc1ccc(NC(=O)CN(C)C(=O)c2ccccc2OCC(=O)Nc2cccc(C(F)(F)F)c2)cc1 1.88% [at 50 µM, active compounds read high]
O=C1CCCN1C(=O)CSc1ccc2ccccc2n1 0.65% [at 50 µM, active compounds read high]
COc1ccc2cc(C(=O)NCCCN3CCCC3=O)[nH]c2c1 0.11%
Cc1cccc(OCC(=O)Nc2ccc(C(=O)Nc3ccccc3C(=O)O)cc2)c1C 1.06% [at 50 µM, active compounds read high]
COc1ccc(CC(=O)Nc2ccc(N3CCOCC3)cc2)cc1OC -0.16%
c1ccc2c(-c3cncc4ccccc34)cncc2c1 0.59%
COc1ccc(C(=O)NNC(=O)CCc2nc3ccccc3c(=O)[nH]2)cc1 -0.85%
COc1ccc(NC(=O)C(C)N2c3cccc4cccc(c34)S2(=O)=O)cc1 (stereo not drawn) 4.61%
Cc1ccc2nc(C3CCCN3Cc3nc(CCC(C)C)no3)[nH]c2c1 (stereo not drawn) 0.57%
Cc1ccc(S(=O)(=O)c2c(C)cc(C)nc2Oc2cccc(C)c2C)cc1 1.5%
COc1ccc(C(=O)Nc2ccc3c(c2)nc(CCNC(C)=O)n3C)cc1 5.13%
Cn1c(N)c(C(=O)Nc2cccc(Cl)c2)c(=O)n(C)c1=O 0.32%
O=C(CCc1ccccc1)N=C1SC2CS(=O)(=O)CC2N1c1ccc(F)cc1 (stereo not drawn) 0.07%
O=C(CCCc1nc2ccccc2s1)Nc1ccc(N2CCOCC2)cc1 0.19%
COc1ccc(C(=O)Nc2nc3ccc(OC)cc3s2)cc1 0.38%
O=C(C1CCCO1)N1CCN(S(=O)(=O)c2ccc(F)cc2)CC1 (stereo not drawn) -0.11% [at 50 µM, active compounds read high]
COC(=O)c1cc(OC)c(OC)cc1NC(=O)CN1CCOCC1 1.47%
NC(N)=N/N=C/c1ccc(OCc2ccccc2)c(OCc2ccccc2)c1 1.28%
O=C(c1cc2ccccc2o1)N1CCN(c2ccccn2)CC1 0.07%

Inhibition of phage lysis, inactive:
Cc1ccc(Sc2ncccc2C(=O)NCc2cc([N+](=O)[O-])ccc2O)cc1C 7.85%
Cc1ccc(Sc2ncccc2C(=O)NCc2cc([N+](=O)[O-])ccc2O)c(C)c1 5.51%
N=c1n(CCN2CCCCC2)c2ccccc2n1CC(O)c1cccc(Br)c1 (stereo not drawn) 2.09%
